Measurements taken from PMC10214531.

Target: Guanine nucleotide-binding protein G(I)/G(S)/G(T) subunit beta-1 (UniProt P62873)
Experiment: cross-link between two proteins; cross-linking mass spectrometry

Guanine nucleotide-binding protein G(I)/G(S)/G(O) subunit gamma-2, P59768
listed as a hit: yes
